Test results as given in PubChem BioAssay AID1159580 (chemical genetic matrix, 2015).
In all, about 5,500 compounds went through this assay and about 2,000 (36%) were called active. Inconclusive results (about 18%) are left out. Rule as the data show it: active = normalized growth mostly below about 0.91 (no sharp cut-off); inconclusive = no clear call, values can overlap the other calls; inactive = mostly above about 0.92. The list shows a part of the results.

Experiment: chemical genetic growth profiling, strain panel (AID 1159580);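 also: tested at 20 µM; growth read once vehicle control cultures reached saturation at 30 °C; 1 = growth at the plate median or of vehicle wells; lower values mean less growth of the strain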
Conditions: growth OD

Measured: normalized growth

CCOP(=S)(OCC)Oc1ccc2c(C)c(Cl)c(=O)oc2c1
inactive: S. cerevisiae deletion strains, locus YJR075W, strain HOC1, stronger effect = lower value 0.945 | S. cerevisiae deletion strains, locus YKL009W, strain mrt4, stronger effect = lower value 0.952 | S. cerevisiae deletion strains, locus YKL068W, stronger effect = lower value 0.985 | S. cerevisiae deletion strains, locus YKL085W, strain MDH1 (second series), stronger effect = lower value 0.982 | S. cerevisiae deletion strains, locus YKL085W, strain MDH1, stronger effect = lower value 0.982 | S. cerevisiae deletion strains, locus YKL160W, strain elf1, stronger effect = lower value 1 | S. cerevisiae deletion strains, locus YKL190W, strain CNB1, stronger effect = lower value 0.983 | S. cerevisiae deletion strains, locus YKR001C, strain vps1, stronger effect = lower value 0.981 | S. cerevisiae deletion strains, locus YKR026C, strain gcn3, stronger effect = lower value 0.944 | S. cerevisiae deletion strains, locus YKR091W, strain srl3, stronger effect = lower value 0.973 | S. cerevisiae deletion strains, locus YLL001W, strain dnm1, stronger effect = lower value 0.988 | S. cerevisiae deletion strains, locus YLL026W, stronger effect = lower value 0.946 | S. cerevisiae deletion strains, locus YLL041C, strain sdh2, stronger effect = lower value 0.956 | S. cerevisiae deletion strains, locus YLR027C, strain aat2, stronger effect = lower value 0.935 | S. cerevisiae deletion strains, locus YLR039C, strain RIC1, stronger effect = lower value 0.94 | S. cerevisiae deletion strains, locus YLR058C, strain SHM2, stronger effect = lower value 0.971 | S. cerevisiae deletion strains, locus YLR102C, strain apc9, stronger effect = lower value 0.985 | S. cerevisiae deletion strains, locus YLR113W, strain HOG1, stronger effect = lower value 0.936 | S. cerevisiae deletion strains, locus YLR221C, strain rsa3, stronger effect = lower value 0.933 | S. cerevisiae deletion strains, locus YLR258W, strain gsy2, stronger effect = lower value 0.969 | S. cerevisiae deletion strains, locus YLR262C, strain YPT6 (second series), stronger effect = lower value 0.976 | S. cerevisiae deletion strains, locus YLR262C, strain YPT6, stronger effect = lower value 0.929 | S. cerevisiae deletion strains, locus YLR268W, strain sec22, stronger effect = lower value 0.965 | S. cerevisiae deletion strains, locus YLR320W, strain mms22, stronger effect = lower value 0.914 | S. cerevisiae deletion strains, locus YLR330W, strain CHS5, stronger effect = lower value 0.979 | S. cerevisiae deletion strains, locus YLR342W, strain FKS1 (second series), stronger effect = lower value 1.01 | S. cerevisiae deletion strains, locus YLR342W, strain FKS1, stronger effect = lower value 0.961 | S. cerevisiae deletion strains, locus YLR357W, strain rsc2, stronger effect = lower value 0.972 | S. cerevisiae deletion strains, locus YLR370C, strain arc18, stronger effect = lower value 0.944 | S. cerevisiae deletion strains, locus YLR371W, strain rom2, stronger effect = lower value 0.993 | S. cerevisiae deletion strains, locus YLR384C, strain iki3, stronger effect = lower value 0.983 | S. cerevisiae deletion strains, locus YLR418C, strain cdc73, stronger effect = lower value 0.956 | S. cerevisiae deletion strains, locus YML016C, strain PPZ1, stronger effect = lower value 0.983 | S. cerevisiae deletion strains, locus YML032C, strain rad52, stronger effect = lower value 0.979 | S. cerevisiae deletion strains, locus YML120C, strain ndi1, stronger effect = lower value 0.962 | S. cerevisiae deletion strains, locus YML124C, strain tub3, stronger effect = lower value 0.986 | S. cerevisiae deletion strains, locus YMR058W, strain fet3, stronger effect = lower value 0.957 | S. cerevisiae deletion strains, locus YMR078C, strain ctf18, stronger effect = lower value 0.979 | S. cerevisiae deletion strains, locus YMR125W, strain sto1, stronger effect = lower value 0.97 | S. cerevisiae deletion strains, locus YMR129W, stronger effect = lower value 0.97 | S. cerevisiae deletion strains, locus YMR205C, strain PFK2, stronger effect = lower value 0.955 | S. cerevisiae deletion strains, locus YMR223W, strain ubp8, stronger effect = lower value 0.987 | S. cerevisiae deletion strains, locus YMR231W, strain pep5, stronger effect = lower value 0.948 | S. cerevisiae deletion strains, locus YMR263W, strain SAP30, stronger effect = lower value 0.972 | S. cerevisiae deletion strains, locus YMR307W, strain GAS1, stronger effect = lower value 0.894 | S. cerevisiae deletion strains, locus YNL067W, strain RPL9B, stronger effect = lower value 0.981 | S. cerevisiae deletion strains, locus YNL071W, strain lat1, stronger effect = lower value 0.944 | S. cerevisiae deletion strains, locus YNL128W, strain TEP1, stronger effect = lower value 0.952 | S. cerevisiae deletion strains, locus YNL153C, strain GIM3, stronger effect = lower value 0.972 | S. cerevisiae deletion strains, locus YNL183C, strain NPR1, stronger effect = lower value 0.974 | S. cerevisiae deletion strains, locus YNL209W, strain ssb2, stronger effect = lower value 0.957 | S. cerevisiae deletion strains, locus YNL233W, strain BNI4, stronger effect = lower value 0.959 | S. cerevisiae deletion strains, locus YNL248C, strain rpa49, stronger effect = lower value 0.96 | S. cerevisiae deletion strains, locus YNL250W, strain rad50, stronger effect = lower value 0.98 | S. cerevisiae deletion strains, locus YNL271C, strain bni1, stronger effect = lower value 0.99 | S. cerevisiae deletion strains, locus YNL298W, strain CLA4, stronger effect = lower value 0.979 | S. cerevisiae deletion strains, locus YNL307C, strain MCK1, stronger effect = lower value 0.981 | S. cerevisiae deletion strains, locus YNL322C, strain KRE1 (second series), stronger effect = lower value 0.932 | S. cerevisiae deletion strains, locus YNL322C, strain KRE1, stronger effect = lower value 0.981 | S. cerevisiae deletion strains, locus YNR049C, strain mso1, stronger effect = lower value 0.954 | S. cerevisiae deletion strains, locus YNR052C, strain pop2, stronger effect = lower value 0.994 | S. cerevisiae deletion strains, locus YOL006C, strain TOP1, stronger effect = lower value 0.884 | S. cerevisiae deletion strains, locus YOL012C, strain htz1 1.3 | S. cerevisiae deletion strains, locus YOL147C, strain pex11, stronger effect = lower value 0.993 | S. cerevisiae deletion strains, locus YOR001W, strain rrp6, stronger effect = lower value 0.95 | S. cerevisiae deletion strains, locus YOR061W, strain CKA2, stronger effect = lower value 0.961 | S. cerevisiae deletion strains, locus YOR069W, strain VPS5, stronger effect = lower value 0.979 | S. cerevisiae deletion strains, locus YOR070C, strain gyp1, stronger effect = lower value 0.994 | S. cerevisiae deletion strains, locus YOR080W, strain dia2, stronger effect = lower value 0.959 | S. cerevisiae deletion strains, locus YOR083W, strain WHI5, stronger effect = lower value 0.991 | S. cerevisiae deletion strains, locus YOR106W, strain vam3, stronger effect = lower value 0.939 | S. cerevisiae deletion strains, locus YOR136W, strain idh2, stronger effect = lower value 0.977 | S. cerevisiae deletion strains, locus YOR144C, strain elg1, stronger effect = lower value 0.985 | S. cerevisiae deletion strains, locus YOR184W, strain ser1, stronger effect = lower value 0.976 | S. cerevisiae deletion strains, locus YOR231W, strain MKK1, stronger effect = lower value 1.03 | S. cerevisiae deletion strains, locus YOR265W, strain rbl2, stronger effect = lower value 0.94 | S. cerevisiae deletion strains, locus YOR270C, strain vph1, stronger effect = lower value 0.904 | S. cerevisiae deletion strains, locus YOR290C, strain snf2, stronger effect = lower value 0.928 | S. cerevisiae deletion strains, locus YOR316C, strain cot1, stronger effect = lower value 0.971 | S. cerevisiae deletion strains, locus YPL051W, strain arl3, stronger effect = lower value 0.963 | S. cerevisiae deletion strains, locus YPL055C, strain LGE1, stronger effect = lower value 0.948 | S. cerevisiae deletion strains, locus YPL078C, strain atp4, stronger effect = lower value 0.982 | S. cerevisiae deletion strains, locus YPL106C, strain sse1, stronger effect = lower value 0.957 | S. cerevisiae deletion strains, locus YPL240C, strain hsp82, stronger effect = lower value 0.95 | S. cerevisiae deletion strains, locus YPL241C, strain CIN2, stronger effect = lower value 0.982 | S. cerevisiae deletion strains, locus YPL256C, strain CLN2, stronger effect = lower value 1.03 | S. cerevisiae deletion strains, locus YPR119W, strain clb2, stronger effect = lower value 0.983 | S. cerevisiae deletion strains, locus YPR141C, strain kar3, stronger effect = lower value 0.951 | S. cerevisiae deletion strains, locus YPR163C, strain tif3, stronger effect = lower value 0.987 | S. cerevisiae deletion strains, locus YPR167C, strain met16, stronger effect = lower value 0.99 | S. cerevisiae deletion strains, strain wtn01, stronger effect = lower value 0.989 | S. cerevisiae strains, strain wild type, stronger effect = lower value 0.981
